# Screening results from PubChem BioAssay.
# Shown are actives, neighbours in structure and some others; about 2.3% of the full set was active somewhere.
# Tau fibril FP: blocks human tau fibril formation measured by polarization | actives 0.39% (n = 280,000) | P10636 | Potency, µM (series often up to 57.7 µM), without a hit: at the top dose activity, negative = inhibition, actives largely listed as inhibitors | K18 P301L tau heparin fibrillization, Alexa594 FP, 6 h; further: potency means the concentration at half of the fitted maximal effect; nearly all actives have a fitted effect of over 55% in size
#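 Steps: dispense K18 P301L tau (15 uM plus 0.24 uM Alexa 594 tracer, final) in pH 7 sodium acetate; add compound; add heparin (20 uM final); incubate 6 hr, 37 C; add ThT (30 uM final); after 1 hr ambient, read FP.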
# Coupling enz: inhibits coupling enzyme system, counter-screen for aldolase hits; activity change, negative = inhibition, % at 58.2 µM, hits read low; actives 0.67% (n = 290,000); coupling enzyme system counterscreen, AmpLite Red fluorescence; in the data active means activity change below about -30%
#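 Final compound at 57.5 uM, incubated 10 min at RT with coupling enzyme reagent (glyceraldehyde-3-phosphate), then 20 min with substrate and AmpLite Red detection. Fluorescence read at 525/598 nm; tests interference with the coupling assay, not aldolase inhibition.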
# Tau fluor counter: counter-screen for tau fibril formation inhibitors; actives 0.93% (n = 280,000); tau K18 P301L Alexa594 fluorescence, heparin fibrillization; Potency, µM (highest dose often 57.7 µM), for inactives: at the top dose activity change, negative = decrease; AID 1463; further: potency means the concentration at half of the fitted maximal effect; nearly all actives have a fitted effect of over 55% in size
#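 Human K18 P301L tau (15 uM unlabeled plus 0.24 uM Alexa 594-labeled, final) in 100 mM sodium acetate pH 7 was mixed with compound and 20 uM heparin and incubated 6 hr at 37 C.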
# Tau ThT inhib: tau fibrillization inhibition (ThT binding); recombinant tau K18 P301L (four-repeat tau fragment), heparin-induced fibrillization, ThT fluorescence; Potency, µM (top dose mostly 57.4 µM), inactives show top-dose activity, negative = inhibition, usual class: inhibitors; actives 2.1% (n = 270,000); AID 1460; further: potency means the concentration at half of the fitted maximal effect; nearly all actives have a fitted effect of over 55% in size
#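 Heparin-induced (20 uM) aggregation of recombinant human K18 P301L tau, 15 uM unlabeled with 0.24 uM labeled, pH 7 acetate buffer, 6 hr at 37 C with compound. Fibrils quantified by 30 uM ThT fluorescence after 1 hr ambient incubation.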
# USP1 inh: inhibitors of human USP1/UAF1 deubiquitinase; O94782; recombinant USP1/UAF1, Ub-Rhodamine cleavage fluorescence; Potency, µM (doses to about 57.1 µM), inactives show at the top dose activity change, negative = inhibition, hits mostly inhibitors; actives 0.23% (n = 390,000); AID 743255; further: potency means the concentration at half of the fitted maximal effect; nearly all actives have a fitted effect of over 60% in size
# Target sequence (O94782 whole entry, looked up): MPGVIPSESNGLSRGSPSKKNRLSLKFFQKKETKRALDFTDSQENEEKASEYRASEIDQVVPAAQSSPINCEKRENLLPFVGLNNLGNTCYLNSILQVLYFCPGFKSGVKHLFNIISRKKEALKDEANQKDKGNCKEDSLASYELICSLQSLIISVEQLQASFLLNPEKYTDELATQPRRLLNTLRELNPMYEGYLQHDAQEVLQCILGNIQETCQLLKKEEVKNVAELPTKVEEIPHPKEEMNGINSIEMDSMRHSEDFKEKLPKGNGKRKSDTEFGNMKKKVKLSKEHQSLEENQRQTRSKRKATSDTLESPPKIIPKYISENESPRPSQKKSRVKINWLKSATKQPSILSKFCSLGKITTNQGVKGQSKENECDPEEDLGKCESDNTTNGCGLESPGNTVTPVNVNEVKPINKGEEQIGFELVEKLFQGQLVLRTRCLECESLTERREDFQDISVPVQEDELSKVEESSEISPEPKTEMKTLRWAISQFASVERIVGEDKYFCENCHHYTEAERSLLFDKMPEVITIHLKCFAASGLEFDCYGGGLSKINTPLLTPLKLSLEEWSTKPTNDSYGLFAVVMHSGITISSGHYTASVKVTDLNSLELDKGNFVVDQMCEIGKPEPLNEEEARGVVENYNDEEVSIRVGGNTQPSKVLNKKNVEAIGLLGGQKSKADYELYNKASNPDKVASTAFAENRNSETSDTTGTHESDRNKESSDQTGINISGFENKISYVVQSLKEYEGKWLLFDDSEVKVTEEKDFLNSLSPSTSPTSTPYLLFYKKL
#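 High-throughput fluorogenic screen: 1nM USP1/UAF1 complex, Ub-Rho substrate 150nM final, 50mM HEPES pH 7.8 with 0.5mM EDTA, 0.1 mg/ml BSA, 1mM TCEP and 0.01% Tween-20.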
# An asterisk follows results filed as active; ? = inconclusive; . = no result shown; [ ] = another dose, or the depositor's remark. Unless noted, the call rests on the fitted dose curve; in most records, active means well fitted curve in the direction sought with a large enough effect; inconclusive means small, poorly fitted or top-dose-only effect, or another doubt; inactive means no such curve, though single readings can be large; an effect the other way counts as inactive or inconclusive. On the % scale 0 is the no-effect control and ±100 the full control effect.
SMILES,Tau fibril FP,Coupling enz,Tau fluor counter,Tau ThT inhib,USP1 inh
O=C(CSC1=N/C(=C/c2ccco2)C(=O)N1c1ccc(OC(F)F)cc1)NC1CCS(=O)(=O)C1 (stereo not drawn),?,-1.8,-25.1%,28.2µM*,-8.8%
CCOc1ccc(C(=O)c2ccc(O)c(O)c2O)cc1,?,-3.0,?,22.4µM*,.
CCOP(=O)(OCC)C(C#N)=C1SCN(c2ccc(Cl)cc2)CS1,?,1.1,-24.5%,2µM*,-18.4%
CCOc1ccc(NC(=O)CN(C)S(=O)(=O)c2ccc3[nH]c4c(c3c2)CCCC4)cc1,3.8%,.,14.1µM*[quencher],-16.3%,-18.7%
CCOc1cc(CNc2ccc(O)cc2)cc(Br)c1OCc1ccccc1F,?,-55.5*,12.6µM*[quencher],25.1µM*,?
Cc1ccc(-n2nc(CO)c(C(=O)NCc3cccs3)n2)cc1C,-1.3%,.,-3.2%,0.2%,-1.5%
CCOc1cc(NC(=O)c2ccccn2)c(OCC)cc1NC(=O)c1ccccc1,?,-0.4,-10.9%,-11.1%,-5.0%
O=C(C1CC1)N1CCN(c2ccc([N+](=O)[O-])cc2)CC1,.,.,.,.,-20.8%
CCc1ccc(NC(=O)Cn2c(=O)n(CCC(=O)NCCc3ccc(Cl)cc3)c(=O)c3ccccc32)cc1,-18.6%,.,-10.1%,-4.9%,-20.7%
CCOc1ccc(/C=C(\C#N)C(=O)Nc2sc3c(c2C(=O)OC)C(C(=O)OC)CC3)cc1OC (stereo not drawn),?,.,-22.9%,3.16µM*,0.2%
Cc1nc(-n2[nH]c3c(c2=O)CCCC3)[nH]c(=O)c1Cc1ccccc1,-1.6%,-7.3,-10.2%,-3.4%,28.2µM*
COc1cc(/C=N/Nc2ccccc2[N+](=O)[O-])cc(OC)c1O,5.1%,1.3,0.2%,8.6%,-12.7%
CC(=O)Nc1ccc(-c2csc(Nc3cc(C)ccn3)n2)cc1,8.4%,-11.7,15.8µM*[quencher],7.08µM*,-15.3%
Cc1[nH][nH]c(=O)c1C(c1c(C)[nH][nH]c1=O)c1cn(Cc2ccc(F)cc2)c2ccccc12,?,-46.7*,-25.4%,8.91µM*,?
CC1(C)CC(=O)C2=C(C1)NC(SCC(=O)Nc1ccccc1)=C(C#N)C21CCCCC1,?,-2.6,?,6.2%,-8.8%
CCN1C(=O)/C(=C2/C=Cc3ccccc3N2CC)SC1=S,11.3%,-0.8,?,12.6µM*,-26.3%
CN(C)c1ccc(/C=C(\C#N)C(=O)c2ccccc2)cc1,-10.4%,3.1,?,?,14.1µM*
CC(=O)NS(=O)(=O)c1ccc(N=c2ssc3c2-c2cc(C)ccc2NC3(C)C)cc1,-5.2%,12.8,-15.5%,?,-16.6%
COc1cccc(CN2CCN(C3CSCCSC3)CC2CCO)c1 (stereo not drawn),5.4%,-32.3*,4.3%,8.2%,-12.4%
O=C(Nc1ccc(N2CCOCC2)cc1)c1ccc2nc(-c3ccco3)c(-c3ccco3)nc2c1,-6.2%,-3.1,?,2.51µM*,-4.2%
CCOc1cc([N+](=O)[O-])c2nc(N)sc2c1,3.4%,-0.3,-20.7%,20µM*,-16.5%
O=C(Cn1c(=O)c2cccn2c2ccc(F)cc21)NCc1cccc(Cl)c1,-17.2%,.,-16.2%,-5.4%,-15.7%
O=C(CSc1nc2c([nH]c3ccccc32)c(=O)n1-c1cccc(Cl)c1)N1CCc2ccccc21,-11.4%,.,-11.1%,-5.1%,-18.9%
CC(C)CNc1cc(NC2CCCCC2)c2c3c(onc13)-c1ccccc1C2=O,5.6%,.,?,?,-14.7%
CCN1C(=O)/C(=C/C=C2/Sc3ccccc3N2CCO)SC1=S,-22.7%,-5.8,2.9%,?,-16.2%
SMILES,Tau fibril FP,Coupling enz,Tau fluor counter,Tau ThT inhib,USP1 inh
CC1=NN(c2ccccc2)C(=O)/C1=C\c1cc(C)n(-c2cccnc2)c1C,-7.7%,-0.6,-20.1%,?,-13.6%
CN1CCc2c(sc3c2C(=O)NC(c2ccco2)N3)C1 (stereo not drawn),?,-1.6,-20.6%,?,?
Cc1cc(C)n(-c2nc3ccccc3nc2Nc2ccc(N(C)C)cc2)n1,?,.,17.8µM*[quencher],?,?
CC(NC(=O)Nc1ccc(O)cc1)(C(F)(F)F)C(F)(F)F,?,-33.1*,?,22.4µM*,?
O=c1[nH]c(N2CCOCC2)cc2ccccc12,.,.,.,.,10µM*
COc1cccc(NC(=O)c2sc3nc(C)c(C(=O)Nc4ccc(C)cc4C)c(-c4ccco4)c3c2N)c1,-15.1%,.,-27.9%,?,35.5µM*
O=C(Nc1nnc(SCc2cc(=O)n3cc(Cl)ccc3n2)s1)c1cccc(F)c1,-8.9%,.,-8.2%,2.4%,-17.5%
COc1ccc(CCNC(=O)Cn2cc(C(=O)c3ccc(Cl)cc3)c(=O)c3ccc(C)nc32)cc1OC,-4.6%,.,-14.8%,?,-21.6%
CCS(=O)(=O)C1=NN2C(=N)/C(=C\c3ccc(OC(=O)c4ccco4)c(Br)c3)C(=O)N=C2S1,.,7.9,.,.,.
CCC(=O)Nc1ccc(SC#N)cc1C,?,3.4,-22.1%,8.91µM*,?
COc1cccc(OCCSc2nc(N)cc(N)n2)c1,-3.6%,0.8,-12.9%,?,2.1%
Cc1ccc2c(c1)c1ncnc(N3CCOCC3)c1n2C,-4.6%,0.4,-9.9%,-20.3%,-11.1%
N#Cc1cc(Cl)c(N2CCOCC2)cc1C#N,7.5%,0.5,-4.1%,2.4%,-14.4%
CCCOc1ccc(N)cc1N,7.08µM*,-66.0*,11.2µM*[quencher],3.16µM*,?
N#C/C(=C/c1ccco1)C(N)=S,?,-29.0,?,28.2µM*,-18.5%
COC(=O)c1ccccc1-c1ccc(C(c2c(C)[nH][nH]c2=O)c2c(C)[nH][nH]c2=O)o1,-5.1%,-0.6,-11.7%,-2.8%,?
N=C1/C(=C\c2ccc(OCc3ccccc3)cc2)C(=O)N=C2SC(N3CCCC3)=NN12,-8.5%,1.9,?,3.98µM*,.
NS(=O)(=O)c1cccc(NC(=O)c2cc(=O)c3ccccc3o2)c1,.,1.0,.,.,-24.8%
COc1ccc(OC)c(NC(=O)Cn2c(=O)c3cccn3c3ccccc32)c1,3.16µM*,.,?,?,-17.3%
CCOC(=O)c1ccc(Nc2cc(C)nc(-c3ccccc3O)n2)cc1,10µM*,2.4,?,?,?
CCCC[n+]1ccc(-c2nc3ccc([N+](=O)[O-])cc3[nH]2)cc1,-2.2%,-1.9,7.1%,9.8%,-5.0%
